Assay outcomes (PubChem BioAssay)
BAZ2B block: inhibitors of human BAZ2B bromodomain | AlphaScreen BAZ2B-H3K14Ac peptide displacement | Potency, µM (series often up to 114 µM), most hits filed as inhibitors | 360,000 compounds, 4.4% hits | AID 504333; also: nearly all actives have a fitted effect of over 60% in size
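Complex of BAZ2B and biotin-H3K14Ac (50 nM apiece) forms over 30 min at RT, then faces library compounds up to 110 uM for another 30 min; AlphaScreen beads added, 20 min dark incubation, luminescence read.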
Sfp PPTase inh: Sfp phosphopantetheinyl transferase inhibition; Q9F4F7; Biochemical Sfp PPTase activity, qHTS; Potency, µM, usual class: inhibitors; 310,000 compounds, 3.5% hits; AID 1490;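 also: the enzyme is Sfp with the accession as filed and its product quenches rhodamine fluorescence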
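After 15 min at room temperature with compound, 15 nM Sfp received 5 uM rhodamine-CoA plus 12.5 uM BHQ-2-ybbR (50 mM Hepes pH 7.6, 10 mM MgCl2). Rate came from the fluorescence difference over 30 min, ex 525/em 598 nm.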
G9a block: G9a (human) methyltransferase inhibition | Q96KQ7 | G9a H3K9 monomethylation, AlphaScreen, 2 h | Potency, µM (doses to about 102 µM), usual class: inhibitors | 350,000 compounds, 8.8% hits; also: nearly all actives have a fitted effect of over 75% in size
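Enzyme 20 nM + cpd, 15 min RT; add b-H3K9 pep 500 nM / SAM 20 uM; 2 h RT; anti-H3K9me1 Ab 0.5 ug/mL + SA donor / anti-rabbit acceptor beads 20 ug/mL each, 10 min; AlphaScreen read.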
JMJD2A Tudor inh: JMJD2A Tudor domain (human) inhibition | O75164 | AlphaScreen JMJD2A-Tudor / H3K4me3 peptide binding | Potency, µM (doses to about 114 µM), usual class: inhibitors | 390,000 compounds, 4.4% hits | AID 504339; also: nearly all actives have a fitted effect of over 50% in size
PLK1 PBD inh: PLK1 (human) polo-box domain binding inhibition; Plk1 PBD binding of FITC phosphopeptide, fluorescence polarization; Potency, µM, most hits filed as inhibitors; 360,000 compounds, 2.8% hits; P53350; also: series mostly up to about 57 µM; nearly all actives have a fitted effect of over 65% in size
Target sequence (P53350 whole entry, looked up, the tested form may be a part): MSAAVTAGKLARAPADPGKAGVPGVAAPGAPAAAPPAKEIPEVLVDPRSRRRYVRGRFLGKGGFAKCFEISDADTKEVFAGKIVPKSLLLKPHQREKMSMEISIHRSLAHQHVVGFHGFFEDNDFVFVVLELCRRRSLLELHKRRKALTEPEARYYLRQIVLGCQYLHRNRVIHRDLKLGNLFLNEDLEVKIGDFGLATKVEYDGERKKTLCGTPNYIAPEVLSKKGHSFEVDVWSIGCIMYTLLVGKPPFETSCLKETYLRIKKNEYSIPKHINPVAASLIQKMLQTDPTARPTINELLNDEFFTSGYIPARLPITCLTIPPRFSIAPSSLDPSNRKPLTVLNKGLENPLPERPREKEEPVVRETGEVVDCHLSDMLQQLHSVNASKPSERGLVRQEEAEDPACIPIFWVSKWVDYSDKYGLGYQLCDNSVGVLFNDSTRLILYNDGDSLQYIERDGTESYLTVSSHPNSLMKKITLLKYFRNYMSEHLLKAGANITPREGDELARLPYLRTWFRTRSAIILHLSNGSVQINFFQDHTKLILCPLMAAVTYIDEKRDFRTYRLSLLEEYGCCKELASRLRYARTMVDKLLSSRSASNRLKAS
HP1b binding inh: inhibitors of HP1-beta chromodomain binding to methylated histone tails. P83916. AlphaScreen HP1-beta / biotin-H3K9me3 peptide binding. Potency, µM (top dose mostly 114 µM), most hits filed as inhibitors. 390,000 compounds, 0.56% hits. AID 540317; also: nearly all actives have a fitted effect of over 70% in size
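AlphaScreen: HP1-beta (50 nM) preformed 30 min with biotin-H3(1-18)K9me3 peptide (50 nM) in PBS pH 7.4, 0.01% Tween-20. Compound added for 30 min at RT, then streptavidin donor/nickel chelate acceptor beads (10 ug/mL) for 30 min.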
Numbers stand for hits; - = inactive; ? = inconclusive; . = no result shown; ! = not confirmed by another sample; [ ] = dose if it differs, or a comment. Shown are actives, neighbours in structure and some others; about 12% of the full set was active somewhere. Calls follow the shape of the dose curve; as a rule, active = well fitted curve in the direction sought with a large enough effect; inconclusive = small, poorly fitted or top-dose-only effect, or another doubt; inactive = no such curve, though single readings can be large; an effect the other way counts as inactive or inconclusive.

SMILES	BAZ2B block	Sfp PPTase inh	G9a block	JMJD2A Tudor inh	PLK1 PBD inh	HP1b binding inh
O=C(COc1ccccc1C(=O)N/N=C\c1ccc(O)c(O)c1)N/N=C/c1ccc(O)c(O)c1	1.6µM	?	?	2.2µM	-	7.9µM
Cc1ccc(-c2ccc(=O)n(CC(=O)N3CCN(c4cccc(C)c4)C(C)C3)n2)cc1 (stereo not given)	?	-	-[12.7 µM]	?	-	-
N#Cc1ccc(C(=O)Nc2nnc(-c3ccccn3)o2)cc1	8.9µM	-	50µM	?	-	-
COc1ccc2[nH]c3c(=O)n(CCCCCC(=O)NCCC(C)C)c(=S)[nH]c3c2c1	-	-	-	-	-	-
CCn1cc(C(=O)NCCOC)c(=O)c2cc(S(=O)(=O)N3CCOCC3)ccc21	.	.	-	-	.	-
COc1cccc(CNCCSc2nnnn2C)c1	-	-	56µM	-	-	-
COc1ccccc1CNS(=O)(=O)c1ccc2[nH]c3c(c2c1)CCCCC3	-	.	-	?	.	-
Cc1cc(Nc2ccc(C(=O)O)cc2)n2nc(C)nc2n1	-	-	-	-	-	-
O=C(/C(=C/c1ccncc1)n1ccnc1)c1ccc(Cl)cc1Cl	-	-	?	?	27µM	-
CN(C)c1ccc(C=c2c3ccccc3n3c2c2c([n+]3C)CCCC2)cc1	.	.	.	28µM	-	?
COc1ccccc1-n1cnc2cc(NCc3ccco3)ccc21	-	-	35.5µM	?	-	-
CN1C(=O)[C@H]2[C@@H](c3ccc(C(F)(F)F)cc3)N[C@]3(CCCN(Cc4ccco4)C3=O)[C@H]2C1=O	.	.	.	.	-	.
CC(C)SC1=NC(C)(C)C=C(/C=C/c2ccc(Cl)cc2Cl)N1	?	-	45µM	-	-	-
CC(=O)/C(N=Nc1ccc2c(c1)OCCO2)=C(\C)O	-	-	-	?	-	-
COc1cc(/C=C2/C(=O)NN(c3ccc(F)cc3)C2=O)cc(Cl)c1O	32µM	45µM	28µM	32µM	30µM	?
CCOc1cc(CNC)ccc1OCC(=O)NC(C)(C)C	-	-	.	-	-	-
CNC(=O)c1ccc(NC(=O)CC2SC(N3CCCC3)=NC2=O)cc1 (stereo not given)	-	.	2µM	-	-	-
COc1ccc(/C(O)=C2/C(=O)C(=O)N(Cc3cccnc3)C2c2ccco2)cc1OC (stereo not given)	-	-	-	25.1µM	-	-
O=C(Nc1ccc2c(c1)nc1n2CCN(Cc2ccccc2)C1)NC1CCCCC1	-	-	22.4µM	-	-	-
CS/C(N)=N/N=C/c1c(O)ccc2ccccc12	-	-	11µM	-[11.4 µM]	-	-
OCC[C@H]1C[C@H](O)[C@@H](O)[C@]2(OCc3ccccc32)O1	-	.	-[2.33 µM]	-	-	-
Cn1nnnc1SCCCNCc1cccc(OCc2ccccc2F)c1	?	.	-	-	.	-
CNC(=O)c1cc2c(-c3ccccc3)nn(C)c2s1	?	-	-	-	-	-
COc1ccc(CCNC(=O)c2ccc3c(c2)S(=O)(=O)N=C2CCCCCN23)cc1	-	.	-	-	-	-
CC(C)OC(=O)C1Cc2ccccc2CN1S(=O)(=O)c1cccs1 (stereo not given)	?	-	79µM	-	-	-
SMILES	BAZ2B block	Sfp PPTase inh	G9a block	JMJD2A Tudor inh	PLK1 PBD inh	HP1b binding inh
CCn1cnc2cc(NCc3cccs3)ccc21	?	-	44.7µM	-	-	-
Cc1ccc(-c2nn(-c3ccccc3)cc2CNCc2ccccc2)cc1	-	18µM	.	-	-	-
COc1ccc(OC)c(C2=NS(=O)(=O)N(C)C(C(=O)Nc3ccc(C(C)=O)cc3)=C2)c1	-	-	-	?	30µM	-
Cc1nc2ccc(S(=O)(=O)NC(C(=O)N3CCN(c4ccc(Cl)cc4)CC3)C(C)C)cc2s1 (stereo not given)	-	.	-	-	.	-
CCN(Cc1ccccc1)S(=O)(=O)c1cc2[nH]c(=O)c(=O)[nH]c2cc1C	-	-	.	-	-	-
Cc1cc2ccccn2c1C(C[N+](=O)[O-])c1ccc(N(C)C)cc1 (stereo not given)	8.91µM	-	10µM	11.2µM	-	?
Clc1ccc(CSc2nnc(NC3=NCCCCC3)s2)cc1	-	-	-	-	-	-
CC(C)c1nc(-c2ccccc2)c(-c2ccccc2)[nH]1	-	?	-	-	-	-
COc1ccc2c(CCNC(N)=S)c[nH]c2c1	89µM	-	-	20µM	19µM	-
CCOc1ccc(NC(=S)NNc2ccnc3cc(Cl)ccc23)cc1	?	20µM	7.08µM	22.4µM	?	11.2µM
COC(=O)c1c(NC(=O)C2COc3ccccc3O2)sc2c1CCN(Cc1ccccc1)C2 (stereo not given)	-	-	79.4µM	?	-	-
CC(=O)c1cccc(Nc2nc(N3CCOCC3)nc(N3CCOCC3)n2)c1	?	-	.	-	-	-
CCn1c(SCC(=O)NC(C)(C)C)nnc1-c1ccccn1	?	-	56µM	-	-	-
COc1ccccc1OCC(=O)NNC(=O)CSC(=S)N1CCCC1	-	.	-[12.7 µM]	-	-	-
COc1ccc(NC(=O)CNc2cc(S(=O)(=O)N3CCOCC3)ccc2NCC2CCCO2)cc1 (stereo not given)	.	-	6.31µM	-	-	-
S=c1[nH]c2nc(Cl)c(Cl)nc2[nH]1	.	.	.	.	-	.
COc1ccc(OC)c(S(=O)(=O)NCCc2sc(C)nc2C)c1	-	.	-	-	.	-
S=C(NCc1ccncc1)Nc1ccc(Cl)cc1Cl	-	-	-	-	-	-
CCOC(=O)C1(Cc2ccccc2C)CCCN(C(=O)c2ccc(C(C)=O)s2)C1 (stereo not given)	.	.	.	.	-	.
COc1ccc(F)cc1S(=O)(=O)N1CCCC(C)C1 (stereo not given)	-	-	-	-	-	-
CCOc1cc(-c2c(C)c(C)nc(N)c2C#N)ccc1O	-	-	-	-	-	-
CCOc1ccc(CNC(=O)c2ccc(CSc3nc4ccncc4n3Cc3ccc(F)cc3)cc2)cc1	-	.	-	-	.	-
O=C(NC1CCCCCCC1)c1ccco1	-	-	-[12.7 µM]	-	-	-
Cc1ccc(C(=O)CC2(O)C(=O)N(CCc3ccccc3)c3ccc(Cl)cc32)cc1 (stereo not given)	-	.	?	-	.	-
O=C(O)/C=C/c1ccccc1	.	-	-	.	.	.
